In assay [1] the test system is CRL-7250. The assay can be described thus: Cytotoxic Profiling of Annotated Libraries Using Quantitative High-Throughput Screening (AID 1296008). For max response: % is set by controls: 0 for no effect and ±100 for the full control effect. Note: potency is the fitted concentration of half-maximal effect. The note with it: Five cell lines viability, CellTiter-Glo ATP luminescence, 48-72 h; max response: stronger effect = lower value. The method, boiled down: (§1)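 Cytotoxicity was measured as CellTiter-Glo ATP luminescence, read after 10 min at room temperature. Compound treatment of the cells lasted 48 or 72 hr at 37 degrees Celsius in a qHTS format.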

For the next assay, the system named is HEK293. Described as above. Conditions: Five cell lines viability, CellTiter-Glo ATP luminescence, 48-72 h; max response: stronger effect = lower value. In outline:
as §1

Assay [2] has as its system HaCat. The description is as above. The note with it: Five cell lines viability, CellTiter-Glo ATP luminescence, 48-72 h; max response: stronger effect = lower value. The method, boiled down: as §1
The test system of another assay is KB-3-1. The assay is described as above. Conditions: Five cell lines viability, CellTiter-Glo ATP luminescence, 48-72 h; max response: stronger effect = lower value. In outline: as §1
Background: Cellular ATP, detected with luciferase, serves as a proxy for viable cell number.

The next assay concerns NIH3T3. Described as above. The note with it: Five cell lines viability, CellTiter-Glo ATP luminescence, 48-72 h; max response: stronger effect = lower value. In outline:
as §1

Assay [3] concerns HACAT. In words: qHTS assay to identify novel small-molecules to repurpose for Merkel cell carcinoma treatment (AID 1296009). The note with it: MCC and control cell lines, CellTiter-Glo viability, 72 h; at 44.8 µM (top of the series) unless noted. In outline: (§2)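 Cell viability measured by CellTiter-Glo following 72 hr compound treatment at 37 degree celsius, with NPC and MIPE libraries tested in 8- and 11-point concentration series.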

The test system of another assay is MCC-13. The assay is described as above. Conditions: MCC and control cell lines, CellTiter-Glo viability, 72 h; series mostly up to 46 µM. The method, boiled down: as §2
A further assay concerns PC15. The assay can be described thus: qHTS profiling for inhibitors of Plasmodium falciparum proliferation (AID 504749).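 Note: 0% = DMSO vehicle and full inhibition = artemisinin control.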 The note with it: P. falciparum in erythrocytes, SYBR Green DNA, 72 h; series mostly up to 28.7 µM. In outline:
(§3)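 In a 72 h erythrocytic culture (37 C, humidified, 5% CO2) at 2.5% hematocrit and 0.3% starting parasitemia, compounds were tested; SYBR Green I in detergent lysis buffer stained parasite DNA overnight.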
On the technique in general: qHTS replaces the single test concentration by a dilution series.

For the next assay, the system named is PC26. Described as above. The note with it: P. falciparum in erythrocytes, SYBR Green DNA, 72 h; series mostly up to 28.7 µM. The method, boiled down: as §3
The next assay deals with PC49. The assay is described as above. The note with it: P. falciparum in erythrocytes, SYBR Green DNA, 72 h; series mostly up to 28.7 µM. The method, boiled down:
as §3

The test system of a further assay is SC27B. The description is as above. The note with it: P. falciparum in erythrocytes, SYBR Green DNA, 72 h; series mostly up to 28.7 µM. In outline: as §3
The next assay concerns TAB113. Described as above. Conditions: P. falciparum in erythrocytes, SYBR Green DNA, 72 h; series mostly up to 28.7 µM. The method, boiled down:
as §3

The next assay concerns HEK293T. In words: qHTS assay to identify novel small-molecules to repurpose for Merkel cell carcinoma treatment (AID 1296009). The note with it: MCC and control cell lines, CellTiter-Glo viability, 72 h; at 44.8 µM (top of the series) unless noted. The method, boiled down: as §2
The subject of another assay is P93_24. In words: qHTS profiling for inhibitors of Plasmodium falciparum proliferation (AID 504749).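 Note: 0% = DMSO vehicle and full inhibition = artemisinin control.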 Conditions: P. falciparum in erythrocytes, SYBR Green DNA, 72 h; series mostly up to 28.7 µM. In outline: as §3
Another assay deals with P94_40. The description is as above. Conditions: P. falciparum in erythrocytes, SYBR Green DNA, 72 h; series mostly up to 28.7 µM. In outline:
as §3

Another assay has as its system PAD. Described as above. Conditions: P. falciparum in erythrocytes, SYBR Green DNA, 72 h; series mostly up to 28.7 µM. The method, boiled down: as §3
In the next assay the test system is TAB109. The description is as above. The note with it: P. falciparum in erythrocytes, SYBR Green DNA, 72 h; series mostly up to 28.7 µM. The method, boiled down:
as §3

The test system of a further assay is TAB165. The description is as above. The note with it: P. falciparum in erythrocytes, SYBR Green DNA, 72 h; series mostly up to 28.7 µM. The method, boiled down:
as §3

A further assay concerns W2. The assay is described as above. The note with it: P. falciparum in erythrocytes, SYBR Green DNA, 72 h; series mostly up to 28.7 µM. The method, boiled down: as §3
Assay [4] deals with CRL-7250. In words: qHTS assay to identify novel small-molecules to repurpose for Merkel cell carcinoma treatment (AID 1296009). Conditions: MCC and control cell lines, CellTiter-Glo viability, 72 h; at 44.8 µM (top of the series) unless noted. The method, boiled down:
as §2

The structures appear in SMILES notation. Where “and” joins values, the source holds several entries; their conditions need not be identical. Identical values can stand only once. Records with an inconclusive call do not appear. Values without a mark were called inactive. Calls of active or inactive are those of the source. Calls come from the whole dose curve; as a rule, active = well fitted inhibition curve with a large enough effect; inconclusive = small, poorly fitted or top-dose-only effect; inactive = flat fitted curve, though single readings scatter.
Note: nearly all actives have a fitted effect of over 60% in size.

For `CC(N[C@H]1C[C@H]1c1ccccc1)c1ccc2c(c1)OCCO2` (some centres undefined), the max response in the assay on CRL-7250 [1] is 1.35% and -26.3%; with HEK293 it was 0.032% and -12.5%; in the assay with KB-3-1, 2.53% and -2.54%; in the assay with NIH3T3, 4.85% and -28.5%. The call in the assay with HaCat [2] and in the assay on HACAT [3] was inactive. Also, in the assay on MCC-13, the Potency result was “inactive”.

Regarding `CN(C)[C@@H]1C(=O)C(C(N)=O)=C(O)[C@@]2(O)C(=O)C3=C(O)c4c(O)cccc4[C@@](C)(O)[C@H]3[C@H](O)[C@@H]12`, the Potency result in the assay on PC15, in the assay on PC26, in the assay with PC49, in the assay on SC27B, in the assay on TAB113 and in the assay with MCC-13 was “inactive” in each case. Further, the max response is -1.31% in the assay on CRL-7250 [1]; -7.87% and 0.265% and -1.24% with KB-3-1; 4.97% with NIH3T3. Besides, the result in the assay with HEK293, in the assay on HaCat [2], in the assay on HACAT [3] and in the assay with HEK293T was inactive.

Consider `COC(=O)[C@@H](N)CCCN=C(N)N[N+](=O)[O-]`, for which the Potency entry in the assay on P93_24, with P94_40, with PAD, with PC15, in the assay with PC26 and in the assay with PC49 was “inactive” each time. Besides, the Potency result in the assay with SC27B, with TAB109, in the assay with TAB113, in the assay on TAB165, in the assay with W2 and in the assay with MCC-13 was “inactive” throughout. Moreover, the molecule was called inactive with CRL-7250 [1] and in the assay with CRL-7250 [4]. The max response is 0.845% in the assay with HEK293, -4.22% in the assay on HaCat [2], 9.25% in the assay on KB-3-1 and 1.58% in the assay on NIH3T3.

Take `COc1cc([C@@H]2c3cc4c(cc3[C@@H](O)C3COC(=O)C32)OCO4)cc(OC)c1O` (some centres undefined): the Potency is 0.0833 µM (active) with CRL-7250 [1], 0.0372 µM (active) in the assay on HEK293, 0.0662 µM (active) with KB-3-1 and 0.132 µM (active) in the assay with NIH3T3. Further, the max response with HaCat [2] is 3.35%.

As for `CC1=NN=C(c2ccc(N)cc2)c2cc3c(cc2C1)OCO3`, the molecule was called inactive in the assay on CRL-7250 [1], with KB-3-1, with NIH3T3 and with CRL-7250 [4]. The max response in the assay with HEK293 is 3.46%; in the assay on HaCat [2], -15.7%. Also, the Potency result in the assay on MCC-13 was “inactive”.

For the molecule `Cc1nc(-c2ccc(-c3ccc(C(=O)N4CCc5cc6c(cc54)C4(CCN(C)CC4)CO6)cc3)c(C)c2)no1`, the max response in the assay on CRL-7250 [1] was -11.3%; in the assay with HEK293, 4.59%; in the assay with KB-3-1, 2.18%; with NIH3T3 it was 1.47%. Besides, the result in the assay with HaCat [2] and in the assay on HACAT [3] was inactive. The Potency entry in the assay with MCC-13 was “inactive”.

As to `CC(=O)NCCc1c[nH]c2ccccc12`, the values for the max response with CRL-7250 [1] and in the assay on HEK293 were -10.8% and -1.55%, respectively. Also, the call in the assay on HaCat [2], in the assay with KB-3-1 and in the assay with NIH3T3 was inactive. The outcome with HACAT [3] is “inactive [at 92 µM]”.

In the case of `CC(=O)N(C)c1cccc(-c2ccnc3c(C(=O)c4cccs4)cnn23)c1`, the max response in the assay on CRL-7250 [1] is -13.2%; in the assay with HEK293 it was -28% and -16.5%; with HaCat [2], 3.39%; in the assay with KB-3-1, -3.54%; with NIH3T3, -0.872% and 2.98%. Besides, the molecule was called inactive in the assay with CRL-7250 [1], with HaCat [2], in the assay on KB-3-1, in the assay on CRL-7250 [4] and in the assay with HACAT [3]. Also, in the assay on MCC-13, the Potency result was “inactive”.

`S=C(NC1CCCCC1)N1CCC(c2cnc[nH]2)CC1`: the max response with CRL-7250 [1] is -0.728%; in the assay on HEK293, -0.423%; in the assay with HaCat [2], -12.4%; with KB-3-1 it was -10.7%; with NIH3T3, -20.5%.

As for `CC1=C(C(=O)O)N2C(=O)[C@@H](N)[C@H]2SC1`, in the assay on CRL-7250 [4], the outcome is “inactive [at 17.4 µM]”.

For the molecule `CC(C)(C)c1cc(C=C(C#N)C#N)cc(Br)c1O`, the outcome with CRL-7250 [4] was inactive.

Consider `CCOC(=O)c1cncn1[C@H](C)c1ccccc1`, for which the max response in the assay with CRL-7250 [1] is 2.73%; with KB-3-1, 6.23%. The call with HaCat [2], in the assay with NIH3T3, with HACAT [3] and in the assay on HEK293T was inactive. In addition, the Potency entry in the assay with MCC-13 is “inactive”.

Turning to `C1CCC(NC2CCCCC2)CC1`, the Potency result with P93_24, with P94_40, with PAD, in the assay with PC15, in the assay on PC26 and with PC49 was “inactive” in each case. Also, the Potency result in the assay on SC27B, in the assay with TAB109, in the assay on TAB113, with TAB165, in the assay on W2 and in the assay with MCC-13 was “inactive” each time. Further, the outcome in the assay on CRL-7250 [1] and in the assay with CRL-7250 [4] was inactive. The max response in the assay with HaCat [2] is 3.35%; with KB-3-1, 6.25%; in the assay on NIH3T3, -2.97%.

`CC(C)[C@]12O[C@H]1[C@@H]1O[C@]13[C@]1(O[C@H]1C[C@H]1C4=C(CC[C@@]13C)C(=O)OC4)[C@@H]2O`: the Potency in the assay with CRL-7250 [1] is 0.082 µM (active); with HaCat [2], 0.13 µM (active); with KB-3-1, 0.0651 µM (active); in the assay on NIH3T3 it was 0.092 µM (active).

In the case of `O=C(O)COc1nc(Cl)c(Cl)cc1Cl`, the max response with CRL-7250 [1] was -6.6%; with HEK293, -3.5%; in the assay with KB-3-1 it was -16.3%; in the assay with NIH3T3 it was -4.26%. Besides, the Potency result in the assay on MCC-13 is “inactive”.

With `COc1ccc2c(c1)CN(C)CC2c1ccc(Cl)c(Cl)c1` (centres undefined), the molecule was classed as inactive in the assay with CRL-7250 [1], with HaCat [2], with KB-3-1, with CRL-7250 [4] and in the assay on HACAT [3]. Moreover, in the assay with NIH3T3, the max response is -1.98%. Further, in the assay on MCC-13, the Potency entry is “inactive”.

On to `C[C@H]([C@H](O)CCC(C)(C)O)[C@H]1CC[C@@]2(O)C3=CC(=O)[C@@H]4C[C@@H](O)[C@@H](O)C[C@]4(C)[C@@H]3CC[C@]12C`, for which the max response was -2.7% in the assay with CRL-7250 [1] and -1.89% in the assay with KB-3-1. The outcome in the assay with HaCat [2], in the assay on NIH3T3, with HACAT [3] and with HEK293T was inactive. The Potency entry in the assay on MCC-13 is “inactive”.

For the molecule `C=C1C[C@H]2[C@H]3CCC(=O)[C@@]3(C)CC[C@@H]2[C@@]2(C)C=CC(=O)C=C12`, the results for the max response with CRL-7250 [1], in the assay on KB-3-1 and in the assay with NIH3T3 were -22.6%, 8.58% and -14.2%, respectively. Besides, the result with HaCat [2] and in the assay with HACAT [3] was inactive. In the assay on MCC-13, the Potency result was “inactive”.
